Records with an inconclusive call do not appear. A number with no mark means an inactive call. Calls of active or inactive are those of the source. Calls follow the shape of the dose curve; as a rule, active = well fitted inhibition curve with a large enough effect; inconclusive = small, poorly fitted or top-dose-only effect; inactive = flat fitted curve, though single readings scatter.
test system: CP250; assay: qHTS profiling for inhibitors of Plasmodium falciparum proliferation (AID 504749); also: nearly all actives have a fitted effect of over 60% in size;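 as to activity, negative = inhibition: 0% = DMSO vehicle and full inhibition = artemisinin control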; details: P. falciparum in erythrocytes, SYBR Green DNA, 72 h; series mostly up to 28.7 µM; activity, negative = inhibition: at the top concentration
Outline: (§1)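 Readout was DNA-dye fluorescence from lysed cultures, ex 485/em 535 nm. Parasitized red cells had grown 72 h with compound; data scaled between 0.29 uM artemisinin and DMSO wells and corrected using vehicle-only plates.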
Potency is read from the fitted curve at half-maximal effect.

Row | Structure (SMILES) | activity, negative = inhibition | Potency
1 | Cn1nnc2c(C(N)=O)ncn2c1=O | 3.51% | –
2 | CC(C)OC(=O)C(C(=O)OC(C)C)=C1SC=CS1 | 4.12% | –
3 | CC1=NN(c2ccccc2)C(=O)C1 | 0.422% | –
4 | COC(=O)Nc1nc2ccc(Sc3ccccc3)cc2[nH]1 | 9.66% [at 12.8 µM] | –
5 | CCc1c2c(nc3ccc(OC(=O)N4CCC(N5CCCCC5)CC4)cc13)-c1cc3c(c(=O)n1C2)COC(=O)[C@]3(O)CC | 5.48% | –
6 | Cc1noc(NS(=O)(=O)c2ccc(N)cc2)c1C | -10.5% | –
7 | CN1CCN(c2c(F)cc3c(=O)c(C(=O)O)cn4c3c2OCN4C)CC1 | -0.75% | –
8 | S=P(N1CC1)(N1CC1)N1CC1 | 4.4% | –
9 | CC[C@H](NC(C)C)[C@H](O)c1ccc(O)c2[nH]c(=O)ccc12 | 0.838% | –
10 | CC[C@H](C)C(=O)O[C@H]1C[C@@H](C)C=C2C=C[C@H](C)[C@H](CC[C@@H]3C[C@@H](O)CC(=O)O3)[C@H]21 | 2.31% | –
11 | CC(C)(Sc1cc(C(C)(C)C)c(O)c(C(C)(C)C)c1)Sc1cc(C(C)(C)C)c(O)c(C(C)(C)C)c1 | 0.954% [at 12.8 µM] | –
12 | Cc1ncc([N+](=O)[O-])n1CCO | -2.47% | –
13 | CCCc1cc(C(N)=S)ccn1 | 2.15% | –
14 | CCCN[C@H]1CCc2nc(N)sc2C1 | -16% | –
15 | COC(=O)Nc1nc2ccc(C(=O)c3ccccc3)cc2[nH]1 | 1.35% [at 12.8 µM] | –
16 | CC(C)(C#N)c1cc(Cn2cncn2)cc(C(C)(C)C#N)c1 | 4.9% | –
17 | O=C(O)c1cc(=O)[nH]c(=O)[nH]1 | 0.928% | –
18 | CNS(=O)(=O)Cc1ccc2[nH]cc(CCN(C)C)c2c1 | -1.33% | –
19 | CCOc1cc(N)c(Cl)cc1C(=O)NCC1CN(Cc2ccc(F)cc2)CCO1 (configuration not stated) | – | 5620 nM (active)
20 | CCC(C)(C)c1ccc(CC(C)CN2C[C@@H](C)O[C@@H](C)C2)cc1 (some centres not stated) | -6.64% | –
21 | CN(C)c1ccc(C(=C2C=CC(=[N+](C)C)C=C2)c2ccc(N(C)C)cc2)cc1 | – | 316 nM (active)
22 | COc1ccc(C(=O)CC(=O)c2ccc(C(C)(C)C)cc2)cc1 | -0.919% | –
23 | CCc1cc(C(N)=S)ccn1 | 4.58% | –
24 | NC(=O)N1c2ccccc2CC(=O)c2ccccc21 | -15.8% | –
25 | Cc1nnc(NS(=O)(=O)c2ccc(N)cc2)s1 | -2.52% | –
26 | CCN(C)C(=O)Oc1cccc([C@H](C)N(C)C)c1 | 7.69% | –
27 | CNC1CCCN(c2c(F)cc3c(=O)c(C(=O)O)cn(C4CC4)c3c2OC)C1 (configuration not stated) | -19.5% | –
28 | COc1cc(NCc2ccc3nc(N)nc(N)c3c2C)cc(OC)c1OC | – | 794 nM (active)

test system: CP252; assay: as above; details: P. falciparum in erythrocytes, SYBR Green DNA, 72 h; series mostly up to 28.7 µM; activity, negative = inhibition: at the top concentration
Outline: as §1

Row | Structure (SMILES) | activity, negative = inhibition | Potency
29 | Cn1nnc2c(C(N)=O)ncn2c1=O | 0.761% | –
30 | CC(C)OC(=O)C(C(=O)OC(C)C)=C1SC=CS1 | -5.66% | –
31 | CC1=NN(c2ccccc2)C(=O)C1 | -10.4% | –
32 | COC(=O)Nc1nc2ccc(Sc3ccccc3)cc2[nH]1 | -0.99% [at 12.8 µM] | –
33 | CCc1c2c(nc3ccc(OC(=O)N4CCC(N5CCCCC5)CC4)cc13)-c1cc3c(c(=O)n1C2)COC(=O)[C@]3(O)CC | -0.607% | –
34 | Cc1noc(NS(=O)(=O)c2ccc(N)cc2)c1C | -4.46% | –
35 | CN1CCN(c2c(F)cc3c(=O)c(C(=O)O)cn4c3c2OCN4C)CC1 | -2.51% | –
36 | S=P(N1CC1)(N1CC1)N1CC1 | -0.496% | –
37 | CC[C@H](NC(C)C)[C@H](O)c1ccc(O)c2[nH]c(=O)ccc12 | 6.45% | –
38 | CC[C@H](C)C(=O)O[C@H]1C[C@@H](C)C=C2C=C[C@H](C)[C@H](CC[C@@H]3C[C@@H](O)CC(=O)O3)[C@H]21 | -11% | –
39 | CC(C)(Sc1cc(C(C)(C)C)c(O)c(C(C)(C)C)c1)Sc1cc(C(C)(C)C)c(O)c(C(C)(C)C)c1 | 3.41% [at 12.8 µM] | –
40 | Cc1ncc([N+](=O)[O-])n1CCO | 1.07% | –
41 | CCCc1cc(C(N)=S)ccn1 | -2.49% | –
42 | CCCN[C@H]1CCc2nc(N)sc2C1 | -2.43% | –
43 | COC(=O)Nc1nc2ccc(C(=O)c3ccccc3)cc2[nH]1 | 0.334% [at 12.8 µM] | –
44 | CC(C)(C#N)c1cc(Cn2cncn2)cc(C(C)(C)C#N)c1 | 6.86% | –
45 | COc1c(N2CCNC(C)C2)c(F)cc2c(=O)c(C(=O)O)cn(C3CC3)c12 (configuration not stated) | -21.1% | –
46 | O=C(O)c1cc(=O)[nH]c(=O)[nH]1 | 8.19% | –
47 | CNS(=O)(=O)Cc1ccc2[nH]cc(CCN(C)C)c2c1 | -4.44% | –
48 | CCOc1cc(N)c(Cl)cc1C(=O)NCC1CN(Cc2ccc(F)cc2)CCO1 (configuration not stated) | – | 10000 nM (active)
49 | CCC(C)(C)c1ccc(CC(C)CN2C[C@@H](C)O[C@@H](C)C2)cc1 (some centres not stated) | -0.186% | –
50 | CN(C)c1ccc(C(=C2C=CC(=[N+](C)C)C=C2)c2ccc(N(C)C)cc2)cc1 | – | 224 nM (active)
51 | COc1ccc(C(=O)CC(=O)c2ccc(C(C)(C)C)cc2)cc1 | 1.05% | –
52 | CCc1cc(C(N)=S)ccn1 | 2.84% | –
53 | NC(=O)N1c2ccccc2CC(=O)c2ccccc21 | 4.14% | –
54 | Cc1nnc(NS(=O)(=O)c2ccc(N)cc2)s1 | -0.201% | –
55 | CCN(C)C(=O)Oc1cccc([C@H](C)N(C)C)c1 | -0.623% | –
56 | CNC1CCCN(c2c(F)cc3c(=O)c(C(=O)O)cn(C4CC4)c3c2OC)C1 (configuration not stated) | -6.59% | –
57 | COc1cc(NCc2ccc3nc(N)nc(N)c3c2C)cc(OC)c1OC | – | 251 nM (active)

From PubChem BioAssay (NCATS)
